Screens deposited in PubChem BioAssay by National Center for Advancing Translational Sciences (NCATS).
D1 antag – human D1 dopamine receptor antagonism | AID 504652 | hit rate 3.2% among 360,000 | HEK293 TREx D1 cells, calcium flux, dopamine EC80; stronger effect = lower value | activity change, negative = inhibition, % at 10 µM; in the data active means activity change below about -30%
Target sequence (P21728 whole entry, looked up): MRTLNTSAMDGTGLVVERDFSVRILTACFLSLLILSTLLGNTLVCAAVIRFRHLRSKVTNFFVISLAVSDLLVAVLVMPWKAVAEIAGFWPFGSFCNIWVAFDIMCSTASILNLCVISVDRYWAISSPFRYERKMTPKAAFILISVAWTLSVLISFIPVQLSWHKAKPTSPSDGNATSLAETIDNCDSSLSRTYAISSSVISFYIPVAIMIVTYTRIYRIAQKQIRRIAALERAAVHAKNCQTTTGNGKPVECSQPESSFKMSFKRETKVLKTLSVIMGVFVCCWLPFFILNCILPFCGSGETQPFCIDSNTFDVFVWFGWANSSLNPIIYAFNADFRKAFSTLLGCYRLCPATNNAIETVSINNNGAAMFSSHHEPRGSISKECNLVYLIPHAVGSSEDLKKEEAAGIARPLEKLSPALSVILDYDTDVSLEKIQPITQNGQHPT
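Compound effects on dopamine-evoked calcium signalling were measured in tetracycline-induced HEK293 Trex D1 cells. Dopamine at EC80 followed a 180 s compound pre-read, and fluorescence was tracked kinetically for 180 s more.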
TRHR agonist – agonists of human TRH receptor. P34981. TRHR cells, calcium flux fluo-8, FDSS agonist mode. activation, % at 2 µM. hit rate 0.18% among 360,000. AID 493084
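Steps: seed TRHR cells overnight; add fluo-8 no-wash Ca dye, RT 30 min–1.5 h; record 10 s baseline; pin-transfer compounds; monitor fluorescence 1 cycle/s for the agonist window. Calcium increases flag candidate agonists.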
D1 potentiator – enhances dopamine response at the human D1 receptor. P21728. HEK293 TREx D1 cells, calcium flux, dopamine EC20 potentiation. potentiation, % at 10 µM. hit rate 0.036% among 360,000. AID 504651; in the data active means potentiation above about 30%
D1 agonist – agonists of human D1 dopamine receptor; P21728; HEK293 T-REx D1 cells, calcium flux, agonist mode; activation, % at 2 µM; hit rate 1% among 360,000
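Tetracycline-induced HEK293 TREx D1 cells, force-coupled to calcium signalling, were dye-loaded with a no-wash calcium kit. Compound was pin-added after a 10 s baseline. Fluorescence was read kinetically at 1 cycle/s for 180 s, with calcium rises flagged as agonism.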
Epigenetic reg – epigenetic control regulation, reporter derepression; Potency, µM (doses to about 53.9 µM), usual class: activators; hit rate 0.2% among 280,000; murine LDR cells, GFP reporter derepression, 30 h; active means well fitted activation curve with a large enough effect; inconclusive means small, poorly fitted or top-dose-only effect; further: nearly all actives have a fitted effect of over 60% in size
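Reporter derepression read as number of fluorescent GFP-positive objects, 20-120 um in size, counted by laser-scanning cytometer. Mouse LDR line with an epigenetically silenced CMV-GFP locus; compound incubation 30 h, 37 C.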
TRHR enhancer – allosterically enhances the human TRH receptor. P34981. TRHR cells, fluo-8 calcium fluorescence, EC20 TRH enhancement. enhancement, % at 2 µM. hit rate 0.66% among 360,000. AID 493056; in the data active means enhancement above about 30%
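TRHR-expressing cells loaded with fluo-8 calcium dye were read kinetically (ex 480/em 530) during compound addition, then stimulated with an EC20 of TRH (10 nM final). Enhancement of the Gq-mediated intracellular calcium response was scored.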
Hits are given with their value; - = inactive; ? = inconclusive; . = no result shown; ! = not active in a repeat. Hits are enriched below; roughly 4.6% of the tested compounds scored in any of these assays. Unless noted, no stated cut-off is given here; in the data, active means activation above about 30%; inactive means the rest.

SMILES	D1 antag	TRHR agonist	D1 potentiator	D1 agonist	Epigenetic reg	TRHR enhancer
CCN1CCC(O)(C#Cc2ccccc2)CC1	-	-	-	-	.	-
COC(=O)c1sccc1S(=O)(=O)N(CC(=O)NCc1ccccc1)c1ccc(C)cc1	-	-	-	-	-	-
CC1CCN(S(=O)(=O)c2cn(CC(=O)Nc3ccc(F)c(Cl)c3)c(=O)c3ccccc23)CC1	-	-	-	-	-	-
COc1ccc(N2CCN(S(=O)(=O)c3ccc(OC)cc3)CC2)cc1	-	-	-	-	-	-
COC(=O)c1c(NC(=O)C2CCC2)sc(C(=O)N(C)C)c1C	-	-	-	-	-	-
N#CC(c1cccc(Cl)c1)c1ncc(C(F)(F)F)cc1Cl (centres undefined)	-	-	-	-	-	-
O=C(O)C1=C[C@@H](c2coc3ccccc3c2=O)C[C@@H](OCc2ccc(CO)cc2)O1	-	-	-	-	-	-
CCC(=O)N1c2ccc(S(=O)(=O)NCc3ccc(F)cc3)cc2CC1C (centres undefined)	-32.5	-	-	-	-	-
CCC1OC(=O)C(C)[C@@H](O[C@H]2C[C@@](C)(OC)C(O)C(C)O2)C(C)[C@@H](O[C@@H]2OC(C)CC(N(C)C)C2O)[C@@](C)(O)CC(C)CN(C)C(C)C(O)[C@]1(C)O (some centres undefined)	.	.	.	.	-	.
CCN(C(=O)CN(C)S(=O)(=O)c1ccc2c(c1)c(=O)n(C)c(=O)n2C)c1ccc(OC)cc1	-	-	-	-	-	-
CCN(CC)CCCNC(=O)Cn1c(-c2cccs2)cc2cc(Cl)ccc21	-	-	-	-	-	-
COc1cccc(NC(=O)c2oc3ccc(S(=O)(=O)N(C)C4CCCCC4)cc3c2C)c1	-	-	-	-	-	-
COc1ccccc1NC(=S)NCc1ccccc1Cl	-	-	-	-	.	37.2
CCOc1ccc(CC(=O)NCCc2sc3nc(-c4ccc(F)cc4)nn3c2C)cc1	.	-	-	-	-	43
CNc1ncnc2ccc(-c3c(C)noc3C)cc12	-	-	-	-	.	-
Cc1ccc2cc(C#N)c(NCc3ccccc3)nc2c1	-33.0	-	-	-	-	-
COc1ccc(C(=O)NCc2nnc(SCC(=O)c3ccccc3)o2)cc1	-	-	-	-	.	-
CC(NCCCOc1cccc2ccccc12)c1ccccc1 (centres undefined)	-	-	-	38.9	.	-
CCc1ccc2nc(N3CCC(C(=O)NCCC(C)C)CC3)sc2c1	-	-	-	-	-	-
CCS(=O)(=O)N1CCC(C(=O)NCCCN2CCN(c3ccccc3F)CC2)CC1	-75.2	-	-	-	-	-
CCOc1ccc(CSC(=N)N)cc1	-	-	-	-	-	-
O=C(c1ccc(COc2ccccc2Cl)o1)N1CCN(Cc2ccc3c(c2)OCO3)CC1	-	-	-	-	-	-
O=c1c2ccccc2[nH]c(=S)n1CCCN1CCN(c2ccccc2)CC1	-58.2	-	-	-	.	-
COc1ccc(C)cc1NC(=O)CSc1nc(=O)[nH]c2c1CCCC2	.	-	-	31	-	-
COc1ccc(C)cc1NC(=O)c1cc(S(=O)(=O)NCCC2=CCCCC2)ccc1F	-	-	-	-	-	-
SMILES	D1 antag	TRHR agonist	D1 potentiator	D1 agonist	Epigenetic reg	TRHR enhancer
COc1cccc(N2CCN(C(=O)Cn3ncc4c(=O)oc5ccccc5c43)CC2)c1	-	-	-	-	-	-
CCOc1ccc(NC(=O)CSc2oc(-c3ccc(C)cc3)nc2S(=O)(=O)c2ccc(C)cc2)cc1	-	-	-	43.8	-	-
O=C(Nc1c(C(=O)c2ccccc2)oc2ccccc12)c1cc(=O)c2ccccc2o1	-	-	-	-	-	-
Cn1c(=O)c2c(ncn2CC(COCc2ccccc2)OCc2ccccc2)n(C)c1=O (centres undefined)	-55.2	-	-	-	-	-
COc1ccc(NC(=O)CSc2c3c(nc4ccc(Cl)cc24)CCCC3)cc1Cl	-	-	-	-	-	-
COCC(=O)Nc1ccc(N2CCCC2)c(S(=O)(=O)Nc2ccccc2OC)c1	-31.2	-	-	-	.	-
O=C(COc1ccccc1)NNC(=S)NC(=O)c1ccccc1	-	-	-	-	-	-
COc1ccccc1NC(=S)NCC1CCC(CNC(=S)Nc2ccccc2OC)CC1 (centres undefined)	-84.9	-	-	-	-	-
COc1ccc(CCNC(=O)Cc2c(Cl)cccc2Cl)cc1	-35.6	-	-	-	-	-
CCC(C)NC(=O)c1ccc2c(c1)N(Cc1ccccc1)C(=O)c1ccccc1S2(=O)=O (centres undefined)	-	-	-	-	-	-
C[C@H]1COc2c(N3CCN(C)CC3)c(F)cc3c(=O)c(C(=O)NCc4ccco4)cn1c23	.	.	.	.	-	.
Nc1sc2c(c1C(=O)c1ccccc1)CCCC2	-65.8	-	-	-	-	-
CC(C)(C)NS(=O)(=O)c1ccc(OCC(=O)Nc2ccc3c(c2)OCCO3)cc1	-30	-	-	-	-	-
Cc1cc(C)c(NC(=O)Cn2ccn(-c3cccc(Cl)c3)c(=O)c2=O)c(C)c1	-	-	-	-	-	-
CCCc1cc(=O)oc2c(CN(CC)CC)c(O)c(Cl)cc12	-43.6	-	-	-	-	-
CCOc1ccccc1C(=O)Nc1cc2c(cc1N1CCOCC1)n(C)c(=O)n2C	-	-	-	-	-	-
Cn1c(=O)[nH]c2cc(-c3noc(-c4ccc(F)cc4)n3)ccc21	-	-	-	-	-	-
Cc1c2cc(O)c(=O)cc-2oc2cc(O)c(O)cc12	-	-	-	34!	-	-
O=S(=O)(Nc1cccc(S(=O)(=O)N2CCOCC2)c1)c1ccc(Cl)s1	-	-	-	-	-	-
O=C(CNCCO)N1N=C(c2cccs2)CC1c1cccs1 (centres undefined)	-	-	-	-	-	-
CCCCOc1ccc(S(=O)(=O)NC(=O)NCc2ccc(OCCC)cc2)cc1	-38.4	-	-	-	-	-
CC(=O)c1cccc(NC(=O)/C=C/c2ccc([N+](=O)[O-])s2)c1	-	-	-	-	3.98µM	-
COc1cc2ccccc2cc1C(=O)OCC(=O)NC1CCS(=O)(=O)C1 (centres undefined)	-33	-	-	-	-	-
C=CCn1c(SCC)nc(O)cc1=O	-	-	-	-	-	-
COc1ccc(C(=O)Oc2ccc(/C=N/NC(=O)Cc3ccc([N+](=O)[O-])cc3)cc2)cc1	-32	-	-	-	-	-
Cc1ccc(NC(=O)CC(C)S(=O)(=O)c2ccc3c(c2)NC(=O)CO3)cc1Cl (centres undefined)	-	-	-	-	-	-
CC[C@H](C)/C=C(C)/C=C/C(=O)Cc1cc(O)c(C)c(O)c1C=O	-	-	-	-	-	-
